Assay outcomes from PubChem.
An excerpt weighted towards active compounds, which were near 2.4% of everything screened.
D2 ag-1: HTS Assay for Allosteric Agonists of the Human D2 Dopamine Receptor: Primary Screen for Agonists; D(2) dopamine receptor (Homo sapiens), P14416; AID 485358, 2010; hit rate 0.53% among 340,000; activation, % at 2 µM; HEK293 T-REx D2 cells, calcium flux agonist mode;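 active = activation over 3 SD above normal in the single-dose calcium agonist read, cut at about 30% in these data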; note: 0% is about no effect
Target sequence (P14416 whole entry, looked up): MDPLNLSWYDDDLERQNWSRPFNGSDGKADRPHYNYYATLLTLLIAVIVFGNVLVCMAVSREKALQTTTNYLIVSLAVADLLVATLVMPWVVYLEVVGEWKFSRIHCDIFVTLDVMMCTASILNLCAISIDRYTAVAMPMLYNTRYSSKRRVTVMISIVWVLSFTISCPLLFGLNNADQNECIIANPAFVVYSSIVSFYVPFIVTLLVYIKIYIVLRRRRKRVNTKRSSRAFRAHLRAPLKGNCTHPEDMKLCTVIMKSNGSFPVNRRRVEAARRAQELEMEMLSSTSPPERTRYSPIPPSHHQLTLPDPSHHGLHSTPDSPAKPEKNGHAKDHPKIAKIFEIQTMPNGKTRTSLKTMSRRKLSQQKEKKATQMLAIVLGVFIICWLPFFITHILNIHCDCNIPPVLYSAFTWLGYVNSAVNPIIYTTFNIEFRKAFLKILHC
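Calcium-flux readout, 1 cycle/sec over 180 s following compound pin transfer, in inducible HEK293 Trex D2 cells (force-coupled); dopamine controls included. Positive calcium responses during this window marked compounds as potential agonists.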
D2 ag-2: Beta-Arrestin HTS for Positive Allosteric Modulators of the Human D2 Dopamine Receptor: Agonists; D(2) dopamine receptor (Homo sapiens), P14416; DiscoveRx PathHunter D2 beta-arrestin, luminescence, 90 min; 100% = 57 uM dopamine signal; activation, % (no concentration beside the values); hit rate 0.084% among 360,000; AID 624465, 2012; in the data active = activation above about 40%; inconclusive = between about 15% and that limit
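DiscoveRx PathHunter D2 beta-arrestin cells (2,100/well) attached overnight, then compound-stimulated 90 min at 37 C in HBSS/10 mM HEPES/0.1% Tween-20 buffer; beta-galactosidase complementation read by luminescence after 1 h at ambient temperature. Dopamine 57 uM final (EC100) as control.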
D2 PAM-1: Beta-Arrestin HTS for Positive Allosteric Modulators of the Human D2 Dopamine Receptor: Potentiators. D(2) dopamine receptor (Homo sapiens), P14416. DiscoveRx D2 beta-arrestin cells, luminescence, 90 min; 100% = 57 uM dopamine signal. potentiation, % (concentration not given with the values). hit rate 0.23% among 360,000. AID 624464, 2012; in the data active = potentiation above about 50%; inconclusive = mostly about 30% to 49%
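PathHunter D2 cells, attached overnight at 37 deg C, received compound in DMSO plus dopamine at EC20 (50 nM final) for 90 min at 37 deg C. Beta-arrestin recruitment was read as luminescence after 1 h with detection reagent at ambient temperature.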
D2 PAM-2: HTS Assay for Positive Allosteric Modulators of the Human D2 Dopamine Receptor: Primary Screen for Potentiators. D(2) dopamine receptor (Homo sapiens), P14416. AID 485347, 2010. hit rate 0.34% among 340,000. HEK293 T-REx D2, calcium flux, EC20 dopamine potentiation. potentiation, % at 10 µM;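 active = potentiation over 3 SD above the plate norm, cut at about 30% in these data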; note: 0% is about no effect
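Tetracycline-induced Hek293 Trex D2 cells, force-coupled to calcium, loaded with no-wash calcium dye. Compound added with 180 s kinetic read for agonism, then EC20 dopamine and a further 180 s read for potentiation.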
D2 antag: HTS Assay for Allosteric Antagonists of the Human D2 Dopamine Receptor: Primary Screen for Antagonists; D(2) dopamine receptor (Homo sapiens), P14416; hit rate 2% among 340,000; HEK293 TREx D2 cells, calcium flux, dopamine EC80; inhibition, % at 10 µM; in the data active = inhibition above about 30%; inactive = below that, where a call was filed; note: 0% is about no effect
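Tetracycline-induced HEK293 TREx cells expressing D2 receptor forced-coupled to calcium signalling, loaded with no-wash calcium dye. Compounds added and calcium flux read 180 s, then dopamine added at EC80 and read a further 180 s.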
Starred values were filed as active, the others as inactive; ? = inconclusive; nt = no result shown.

SMILES	D2 ag-1	D2 ag-2	D2 PAM-1	D2 PAM-2	D2 antag
CCN(CC)CCOc1cccc(C(C)C)c1	2.1	3.0	-30.9	nt	72.8*
CC1(C)Cc2cccc(OCC(O)CNCc3ccccn3)c2O1 (configuration not stated)	0.0	-0.6	-21.2	6.4	-0.5
O=C(C[n+]1ccccc1)N/N=C/c1cc(Br)ccc1O	1.6	-6.0	-19.2	-8.3	36.4*
CSc1nnc2c3c4c(sc3nc(-n3nc(C)cc3C)n12)COC(C)(C)C4	0.2	-0.2	1.1	19.2	48.4*
CCOc1ncccc1C(=O)OCC(=O)NC1CCCCCC1	-0.5	0.4	-21.6	-4.9	30.8*
CCOc1ccc(NC(=O)CSc2nnc(C3CC3)n2C)cc1S(=O)(=O)N1CCCCC1	0.0	-0.3	2.6	-5.5	43.8*
COc1cc(CNc2ccc3[nH]c(=O)[nH]c3c2)ccc1OCc1ccccc1F	0.5	10.3	6.8	10.7	-15.9
O=C(COC(=O)c1ccc(O)cc1)Nc1ccc(OC(F)F)cc1	1.9	-0.7	1.3	0.8	31.8*
CCN1CCN(c2oc(-c3ccccc3)nc2S(=O)(=O)c2ccc(C)cc2)CC1	-0.2	-1.4	-36.0	-24.1	47.2*
O=C(CCCn1cnc([N+](=O)[O-])n1)Nc1ccc(F)c(Cl)c1	-0.2	-1.0	-6.9	0.8	1.7
C[C@H]1O[C@@H](O[C@H]2CC[C@@]3(C)C(CC[C@]4(C)C3C=C[C@]35OC[C@@]6(CCC(C)(C)C[C@H]63)[C@@H](O)C[C@]54C)[C@]2(C)CO)[C@H](O)[C@@H](O[C@@H]2O[C@H](CO)[C@@H](O)[C@H](O)[C@H]2O)[C@H]1O (some centres not stated)	nt	1.0	-34.8	nt	nt
CCc1nc2ccccc2n1CCCCOc1ccc(Cl)cc1	0.6	nt	nt	-0.4	nt
Cc1ccc2c(=O)cc(C(=O)N(Cc3ccc(N(C)C)cc3)C3CCS(=O)(=O)C3)oc2c1 (configuration not stated)	0.9	nt	nt	-4.9	nt
Cc1ccc(C(=O)c2c(C)oc3c2C(=O)C(=O)c2ccccc2-3)cc1	1.1	?	74.3*	1.0	-35.8
c1ccc(-c2cn(-c3ccccc3)c3[n+]2CCS3)cc1	-0.6	-2.2	-9.4	8.3	3.8
c1ccn2c(SCc3ccc4c(c3)OCCO4)nnc2c1	-0.4	-2.3	-3.9	8.4	-4.7
C=CCSc1ncc(CO)n1Cc1ccccc1	0.5	-4.5	-9.5	1.6	36.5*
Cc1ccc(S(=O)(=O)N(C)C)cc1NC(=S)N(CCC#N)Cc1cccnc1	-0.1	-4.6	-15.8	-13.1	43.5*
COc1ccc(N2CCN(C(CNS(=O)(=O)c3cccs3)c3cccnc3)CC2)cc1 (configuration not stated)	-1.4	-2.5	-4.4	26.1	11.6
COc1ccccc1C1CCN(Cc2ccc3ccccc3c2)CC1	-1.3	-1.7	-15.7	-31.9	85.1*
O=C(Nc1ccc(C(=O)N2CCN(c3ccccc3)CC2)cc1)c1nsc2ccccc12	nt	nt	nt	8.4	nt
COc1ccc(NC(=O)CC2C(=O)N(c3ccc(C)cc3)C(=O)N2CCc2ccccc2)cc1 (configuration not stated)	-0.5	nt	nt	-7.2	nt
Cc1nc2ccc(NC(=O)c3ccc4ccccc4n3)cc2s1	-1.8	-1.5	-2.6	31.4*	-3.6
COc1ccccc1CNS(=O)(=O)c1ccc2c(c1)oc(=O)n2C	1.4	1.6	-0.1	-6.1	-2.4
COc1ccc(NC(=O)c2ccc(-n3cncn3)c([N+](=O)[O-])c2)cc1OC	-0.8	3.4	12.8	-2.0	35.3*
COc1ccc(C2=Nc3ccc(OC(F)(F)F)cc3NC(c3cccnc3)=N2)cc1	0.3	nt	nt	8.4	nt
CCOC(=O)c1c(C)oc2c1c1c(c3ccccc32)OCN(Cc2cccnc2)C1	-0.2	?	113.5*	1.3	-3.6
